Laboratory results as given in PubChem BioAssay.
Calls of active or inactive are those of the source. Unless noted, no stated cut-off is given here; in the data, active means nuclear beta-catenin stimulation mostly above about 4.2% (no sharp cut-off); inactive means mostly below about 10%. Starred links: 1 amine or outer side, 2 acyl side, 3 side chain; linkers in the order of their positions; H or OH if unused. Positions of bridges follow the written chain, without caps; N, C: chain ends. Non-standard residues stand in square brackets, D forms with d. Residues, ends and D or L forms follow the SMILES beside them. ξ: configuration not given here. *: point of attachment. ΔAla(3-NHCONH2) = NC(=O)NC=C(N)C(=O)O; X1 = NC1=NCCC(C(N[*:1])C(=O)[*:2])N1; ξβ3hOrn = NCCCC(N)CC(=O)*; Dap = NC[CH](N)C(=O)O

Tests used:
[1] = stimulators of nuclear beta-catenin in C2C12, primary screen, imaging, WNT3A-conditioned medium, mouse C2C12, NPC library (AID 1117326); details: stronger effect = higher value; further: reference of the scale not given here
[2] = stimulators of insulin release from INS-1E, primary screen, cell-based, 5 mM glucose, NPC library (AID 1117329;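 active means compound raises insulin release from rat beta cells at 5 mM glucose, no numeric limit stated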; further: reference of the scale not given here); details: rat INS-1E insulin secretion, at 10 µM, stronger effect = higher value
[3] = growth inhibition of GSK3B-pretreated HCT116 cells – cell-based, CellTiter-Glo, 0.2 to 20 µM (AID 1117336;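 active means compounds lowering colon cancer cell viability after pretreatment blocking the GSK3B kinase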); details: HCT116 viability after GSK3B inhibitor, at 20 µM, stronger effect = higher value
[4] = inhibition of endothelial tube formation, primary screen, imaging, VEGF stimulated, CD31 staining, tube area, NPC library (AID 1117340;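 active means compound that reduces growth-factor-driven endothelial tube area in a mixed cell culture, no cutoff stated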); details: VEGF-stimulated ADSC/ECFC co-culture, at 10 µM, stronger effect = higher value
[5] = glucagon-like peptide 1 release enhancers, primary assay, NCI-H716 cell line, NPC library (AID 1117341;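 active means compound raises GLP1 secretion from the human gut endocrine cells, with no numeric limit stated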; further: reference of the scale not given here); details: NCI-H716 cells, at 10 µM, stronger effect = higher value
[6] = HCT116 colon cancer cell growth inhibition, primary screen, CellTiter-Glo luminescence, NPC library (AID 1117342;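 active means compounds that lower survival of HCT116 colon cancer cells in the luminescence readout, no numeric limit stated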); details: at 20 µM (top of the series)
[7] = CellTiter-Glo luminescent readout of SW480 viability loss, NPC library primary (AID 1117343;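 active means compounds that lower viability of the colon cancer cells in the luminescence readout, with no numeric limit stated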); details: CellTiter-Glo luminescence; at 20 µM (top of the series)
[8] = decreased DLD-1 cellular survival, CellTiter-Glo luminescent readout, NPC compound collection, primary HTS (AID 1117346;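 active means compounds that lower survival of DLD-1 colon cancer cells in the luminescence readout, no cutoff given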); details: DLD-1 viability, CellTiter-Glo luminescence; at 20 µM (top of the series)

| SMILES | nuclear beta-catenin stimulation ([1]; at 10 µM) | nuclear beta-catenin stimulation ([1]; stimulation, at 2 µM) [%] | insulin secretion stimulation [2] | viability decrease [3] | tube area decrease [4] | GLP1 secretion stimulation [5] | inhibition of viability [6] | viability decrease (inhibition) [7] | viability decrease (inhibition) [8] |
| --- | --- | --- | --- | --- | --- | --- | --- | --- | --- |
| CCC1(c2cnc[nH]2)Cc2ccccc2C1 | 1.2% (inactive) | 1.5 | 13.1% (inactive) | 38% (inactive) | 22.4% (inactive) | -3.3% (inactive) | -0.4% (inactive) | 19.3% (inactive) | 38.2% (inactive) |
| O=C(CCC1CCN(Cc2ccccc2)CC1)c1ccc2c(c1)NCCCC2 | 3.2% (inactive) | 3.5 | 4.2% (inactive) | 53.5% (active) | 12.9% (inactive) | 4.3% (inactive) | 81.9% (active) | 93.9% (active) | 62.1% (active) |
| CCCCN=C(N)N=C(N)N | 2.9% (inactive) | 0.9 | -1.1% (inactive) | -10.8% (inactive) | 3.5% (inactive) | 2.1% (inactive) | 3.4% (inactive) | 54.5% (active) | -0.2% (inactive) |
| CN(C)CCN1CCN(c2cccc(Cl)c2)C1=O | 0.8% (inactive) | 0.1 | 2.6% (inactive) | 10.9% (inactive) | 8% (inactive) | 4% (inactive) | 50% (active) | 7.4% (inactive) | -1.8% (inactive) |
| O=C(COCCOCCOCC(=O)Nc1c(I)cc(I)c(C(=O)O)c1I)Nc1c(I)cc(I)c(C(=O)O)c1I | 0.1% (inactive) | -1.8 | 2.45% (inactive) | -23.9% (inactive) | -2.4% (inactive) | -3.2% (inactive) | -13.4% (inactive) | -37.4% (inactive) | -13.3% (inactive) |
| CCOCCn1c(C2CCN(CCc3ccc(C(C)(C)C(=O)O)cc3)CC2)nc2ccccc21 | -0.1% (inactive) | 1.3 | -0.3% (inactive) | -2.4% (inactive) | 3.7% (inactive) | -2.2% (inactive) | -1.6% (inactive) | -6.3% (inactive) | -10.2% (inactive) |
| CN(C)[C@@H]1C(=O)C(C(N)=O)=C(O)[C@@]2(O)C(=O)C3=C(O)c4c(O)cccc4C[C@H]3C[C@@H]12 | 11% (inactive) | -0.5 | -3% (inactive) | 98.1% (active) | -5.9% (inactive) | 18.7% (inactive) | 75.5% (active) | 100% (active) | 89.5% (active) |
| O=C(OC1C[C@@H]2CC3C[C@@H](C1)N2CC3=O)c1c[nH]c2ccccc12 (some centres not stated) | -1.1% (inactive) | -0.5 | 10.8% (inactive) | 4.3% (inactive) | -15.2% (inactive) | 0.9% (inactive) | 42% (inactive) | 12.6% (inactive) | 17.7% (inactive) |
| CCOC(=O)[C@H](CCc1ccccc1)N[C@H]1CCCN2CCC[C@@H](C(=O)O)N2C1=O | -0.5% (inactive) | 0.8 | -0.4% (inactive) | -16.7% (inactive) | -6.5% (inactive) | 4.4% (inactive) | 4.2% (inactive) | 4.5% (active) | -2.1% (inactive) |
| O=C1CC2(CCCC2)CC(=O)N1 | -0.8% (inactive) | -1.2 | 0.4% (inactive) | -4% (inactive) | -10.3% (inactive) | -1.6% (inactive) | 7.1% (inactive) | 2.5% (inactive) | -2.4% (inactive) |
| CN1CCC(N(Cc2cccs2)c2ccccc2)CC1 | -0.3% (inactive) | 5.8 | 26.2% (active) | 53.9% (active) | -3.7% (inactive) | 10% (inactive) | 49.3% (inactive) | 72.8% (active) | 13.1% (inactive) |
| CCOC(=O)c1ccc(OCCN2C[C@H](O)[C@@H](O)[C@H](O)[C@H]2CO)cc1 | 1.7% (inactive) | 0.9 | 0.1% (inactive) | -17.2% (inactive) | 10.1% (inactive) | -1% (inactive) | -40.4% (inactive) | -62.9% (inactive) | -12.5% (inactive) |
| Cc1cccc(N(C)C(=S)Oc2ccc3c(c2)C2CCC3C2)c1 (configuration not stated) | 0.3% (inactive) | 0.6 | 1% (inactive) | -64.8% (inactive) | 15.8% (inactive) | -4.7% (inactive) | 50.2% (active) | 80% (active) | 56.8% (active) |
| CC1CN(c2cc3c(cc2F)c(=O)c(C(=O)O)cn3-c2ccc(F)cc2F)CCN1 (configuration not stated) | -0.4% (inactive) | 0 | 2.1% (inactive) | 8.7% (inactive) | 5.5% (inactive) | -0.9% (inactive) | 10.7% (inactive) | 16.6% (inactive) | -0.2% (inactive) |
| NCCCC(N)CC(=O)NCC1NC(=O)C(CO)NC(=O)C(N)CNC(=O)C(C2CCN=C(N)N2)NC(=O)C(=CNC(N)=O)NC1=O (stereo not drawn) (H-[Dap]S[Dap](ξβ3hOrn)[ΔAla(3-NHCONH2)][X1]; lactam 1-C; configuration not given here) | 0.2% (inactive) | 1.8 | -0.9% (inactive) | 3.9% (inactive) | -1% (inactive) | -1.3% (inactive) | -22.2% (inactive) | -3.4% (inactive) | -12% (inactive) |
| Cc1cc(OCCOCC[N+](C)(C)Cc2ccccc2)ccc1C(C)(C)CC(C)(C)C | 3% (inactive) | 6.8 | 0.6% (inactive) | 101% (active) | 107% (active) | 98.1% (active) | 102% (active) | 141% (active) | 103% (active) |
| Oc1ccccc1 | -0.4% (inactive) | 0.2 | -0.2% (active) | -6.9% (inactive) | -36.6% (inactive) | 0.5% (inactive) | -11.1% (inactive) | 42.7% (inactive) | 0.9% (inactive) |
| Nc1nnnn1-c1ccccc1 | -0.2% (inactive) | 0.5 | -1.6% (inactive) | -7.65% (inactive) | -14.5% (inactive) | 2.4% (inactive) | 5.4% (inactive) | 56.4% (active) | -1.05% (inactive) |
| O=C(O)c1ccc(OCCN2CCCCC2)cc1 | -1% (inactive) | -0.1 | -2.35% (inactive) | 2.1% (inactive) | 4.5% (inactive) | 4% (inactive) | -8.6% (inactive) | -5.5% (inactive) | 0.5% (inactive) |
| NC(CSCC(=O)O)C(=O)O (configuration not stated) | 0.1% (inactive) | 1.5 | -0.7% (inactive) | -2.5% (inactive) | 18.6% (inactive) | -2.3% (inactive) | 0.7% (inactive) | 0.9% (inactive) | -5.3% (inactive) |
| CC(C)(C)c1nnc(NS(=O)(=O)c2ccccc2)s1 | 0.7% (inactive) | 1.5 | 33.5% (active) | -0.1% (inactive) | 17.7% (inactive) | -0.5% (inactive) | -5.8% (inactive) | -1.2% (inactive) | -7% (inactive) |
| NCCNc1ccc(NCCN)c2c1C(=O)c1ccncc1C2=O | 22.6% (inactive) | 8.9 | -0.4% (inactive) | 67.3% (active) | 91.4% (active) | -4.8% (inactive) | 47% (inactive) | 1.2% (inactive) | 14.7% (inactive) |
| CCCCCCCCCCCCCCCCCCCCCC(=O)Nc1ccn([C@@H]2O[C@H](CO)[C@@H](O)[C@H]2O)c(=O)n1 | 4.1% (inactive) | -0.9 | 3.05% (inactive) | 48.1% (inactive) | 51.7% (active) | -1.6% (inactive) | 39.5% (inactive) | 40.5% (inactive) | 15% (inactive) |
| CC(CC(C#N)(c1ccccc1)C(C)C)N(C)C (configuration not stated) | 2.7% (inactive) | 0.9 | 3.4% (inactive) | -53.4% (inactive) | 1.3% (inactive) | 0.5% (inactive) | -4.77% (inactive) | 14.5% (inactive) | -20% (inactive) |
| CCCCCOc1ccccc1/C(=C\SC)n1ccnc1 | 0.8% (inactive) | -0.3 | 3.4% (inactive) | -71.1% (inactive) | 30.4% (inactive) | 3.8% (inactive) | 61.1% (active) | 79.6% (active) | 99.5% (active) |
| O=C(C1CCCCC1)N1CC(=O)N2CCCc3ccccc3C2C1 (configuration not stated) | 1.4% (inactive) | 2.7 | 0.6% (inactive) | 6.6% (inactive) | 12.9% (inactive) | 5.2% (inactive) | -9.2% (inactive) | -250% (inactive) | -3.1% (inactive) |
| Cc1ccc(O)c2ncccc12 | 30.3% (inactive) | 2.4 | -2% (inactive) | 16.6% (inactive) | 5.7% (inactive) | 2.8% (inactive) | 33% (inactive) | 27% (inactive) | 4.9% (inactive) |
| O=C1C(c2[nH]c3ccc(S(=O)(=O)O)cc3c2O)=Nc2ccc(S(=O)(=O)O)cc21 | -1.7% (inactive) | -0.3 | 5.5% (inactive) | 23.1% (inactive) | -3.9% (inactive) | 3% (inactive) | 11.5% (inactive) | 13.9% (inactive) | 7% (inactive) |
